In PMC11574364 one finds binding signal data, which are given here for six sequences.

Targets include HNRNPCL3/4 (Homo sapiens, UniProt O60812); ELAVL3 (Homo sapiens, UniProt Q14576); CPSF6 (Homo sapiens, UniProt Q16630); hnRNP-CL1 (Homo sapiens, UniProt O60812); EIF4B (Homo sapiens, UniProt P23588).
What all share (assay): protein domain microarray probed with biotinylated miRNA; Domain array: 20 mM Tris-HCl pH 7.4, 200 mM KCl, 0.2 mM EDTA, 0.05% NP40, 2 ug/ul heparin, overnight 4 C. ORF array: PBS pH 7.0 with RNase inhibitor, 100 ng RNA; high values mean tight binding
Common to all, as to settings: ssRNA

The target of another assay is T1, hnRNP-M(3) (Homo sapiens, UniProt P52272).
T1 sequence: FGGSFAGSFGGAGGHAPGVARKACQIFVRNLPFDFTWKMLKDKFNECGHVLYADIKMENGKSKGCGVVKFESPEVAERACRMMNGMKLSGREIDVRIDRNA

The target in a further assay is T2, HTF9C (Homo sapiens, UniProt Q8IZ69).
T2 sequence: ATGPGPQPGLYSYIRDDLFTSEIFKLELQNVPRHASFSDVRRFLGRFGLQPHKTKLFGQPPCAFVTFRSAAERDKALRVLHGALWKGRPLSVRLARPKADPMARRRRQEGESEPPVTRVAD

The next assay concerns the target T3, NSAP1 (Homo sapiens, UniProt O60506).
T3 sequence: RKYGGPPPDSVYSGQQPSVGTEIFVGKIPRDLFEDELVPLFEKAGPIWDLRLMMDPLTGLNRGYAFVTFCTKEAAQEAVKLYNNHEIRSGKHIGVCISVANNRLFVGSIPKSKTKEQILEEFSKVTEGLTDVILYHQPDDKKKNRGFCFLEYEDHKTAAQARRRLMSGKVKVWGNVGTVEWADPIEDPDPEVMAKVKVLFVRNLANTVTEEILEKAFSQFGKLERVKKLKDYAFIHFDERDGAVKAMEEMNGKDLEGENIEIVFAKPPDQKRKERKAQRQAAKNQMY

The target in a further assay is T4, DAZ2/3 (Homo sapiens, UniProt Q9NR90).
T4 sequence: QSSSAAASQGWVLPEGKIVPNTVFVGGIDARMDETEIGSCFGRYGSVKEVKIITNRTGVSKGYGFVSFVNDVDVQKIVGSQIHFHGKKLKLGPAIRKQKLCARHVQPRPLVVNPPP

For a further assay, the target named is T5, NONO (Homo sapiens, UniProt Q15233).
T5 sequence: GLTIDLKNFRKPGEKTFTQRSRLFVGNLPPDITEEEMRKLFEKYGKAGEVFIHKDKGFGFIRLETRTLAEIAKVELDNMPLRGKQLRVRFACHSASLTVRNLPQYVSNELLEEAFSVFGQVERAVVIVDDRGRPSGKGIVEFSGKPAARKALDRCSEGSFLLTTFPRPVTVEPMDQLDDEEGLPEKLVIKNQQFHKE

Chain of HNRNPCL3/4 (O60812 1-110): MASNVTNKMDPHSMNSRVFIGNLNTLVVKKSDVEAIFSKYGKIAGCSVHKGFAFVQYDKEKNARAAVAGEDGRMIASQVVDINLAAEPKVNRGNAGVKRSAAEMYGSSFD
Chain of hnRNP-CL1 (O60812 1-110): as above
Chain of EIF4B (P23588 75-190): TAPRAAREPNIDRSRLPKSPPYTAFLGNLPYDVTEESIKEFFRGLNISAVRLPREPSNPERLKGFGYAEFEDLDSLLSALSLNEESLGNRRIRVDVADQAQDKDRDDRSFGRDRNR
Chain of ELAVL3 (Q14576 20-367): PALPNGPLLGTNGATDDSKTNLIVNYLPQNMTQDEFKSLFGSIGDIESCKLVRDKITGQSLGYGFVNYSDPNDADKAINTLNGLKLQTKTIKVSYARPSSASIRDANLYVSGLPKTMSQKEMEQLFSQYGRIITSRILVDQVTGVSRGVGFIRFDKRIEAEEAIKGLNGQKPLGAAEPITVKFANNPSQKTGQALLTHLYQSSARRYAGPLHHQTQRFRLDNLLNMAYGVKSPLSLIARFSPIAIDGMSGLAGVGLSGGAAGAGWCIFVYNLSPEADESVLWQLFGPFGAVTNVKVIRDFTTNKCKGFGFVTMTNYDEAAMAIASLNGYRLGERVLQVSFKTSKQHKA
Chain of CPSF6 (Q16630 60-180): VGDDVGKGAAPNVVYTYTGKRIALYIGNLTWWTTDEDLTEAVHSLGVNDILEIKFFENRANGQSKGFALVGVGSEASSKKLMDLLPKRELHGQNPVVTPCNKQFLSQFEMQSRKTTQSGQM

Take CAGUGCAAUGAUGAAAGGGCAU: the binding signal was found to be 37.9 ± 1.35 fluorescence intensity in the assay with hnRNP-M(3); 29.9 ± 0.976 fluorescence intensity with HNRNPCL3/4; 868 ± 33.5 fluorescence intensity with ELAVL3; 39.2 ± 6.51 fluorescence intensity in the assay with CPSF6; 23 ± 5.29 fluorescence intensity in the assay with hnRNP-CL1; 1810 ± 123 fluorescence intensity in the assay with EIF4B. Moreover, the binding signal with HTF9C was found to be 52.8 ± 3.39 fluorescence intensity; with NSAP1, 398 ± 6.14 fluorescence intensity; in the assay with DAZ2/3 it was 70.6 ± 0.849 fluorescence intensity.

For UGAGGUAGUAGGUUGUAUGGUU, the binding signal worked out at 78.7 ± 6.91 fluorescence intensity with hnRNP-M(3); 41.2 ± 0.665 fluorescence intensity in the assay with NONO; 34.6 ± 6.43 fluorescence intensity with HNRNPCL3/4; 1020 ± 53.3 fluorescence intensity in the assay with ELAVL3; 26.1 ± 6.17 fluorescence intensity with CPSF6; 43.3 ± 2.77 fluorescence intensity in the assay with hnRNP-CL1. The binding signal with EIF4B was 2140 ± 29.2 fluorescence intensity; with HTF9C, 104.2 ± 0.884 fluorescence intensity; with NSAP1, 1830 ± 24.4 fluorescence intensity; with DAZ2/3 it was 151 ± 11.5 fluorescence intensity.

Regarding UGAGGUAGUAGGUUGUGUGGUU, the binding signal was 112 ± 17.8 fluorescence intensity with hnRNP-M(3); 62.6 ± 1.97 fluorescence intensity with NONO; 36.4 ± 6.48 fluorescence intensity with HNRNPCL3/4; 1280 ± 96.1 fluorescence intensity with ELAVL3; 32.1 ± 8.4 fluorescence intensity with CPSF6; 77.6 ± 17.1 fluorescence intensity with hnRNP-CL1. For the same sequence, the binding signal with EIF4B amounted to 2502 ± 2.61 fluorescence intensity; with HTF9C, 182 ± 12.4 fluorescence intensity; in the assay with NSAP1, 1770 ± 45.4 fluorescence intensity; with DAZ2/3, 288 ± 6.91 fluorescence intensity.

On to UAGCUUAUCAGACUGAUGUUGA, for which the binding signal with hnRNP-M(3) was 20.6 ± 3.13 fluorescence intensity; with HNRNPCL3/4, 22.52 ± 0.0849 fluorescence intensity; in the assay with ELAVL3, 508 ± 14.6 fluorescence intensity; in the assay with CPSF6, 36.4 ± 14.3 fluorescence intensity; in the assay with EIF4B it was 24.6 ± 5.08 fluorescence intensity; with NSAP1, 42.1 ± 2.96 fluorescence intensity. In the assay with DAZ2/3, the binding signal turned out to be 153 ± 9.91 fluorescence intensity.

As for UGAGGUAGUAGGUUGUAUAGUU, the binding signal with hnRNP-M(3) was 22.8 ± 3.08 fluorescence intensity; in the assay with NONO it was 20.7 ± 2.69 fluorescence intensity; with HNRNPCL3/4 it was 22.3 ± 2.99 fluorescence intensity; in the assay with ELAVL3 it was 476 ± 12.5 fluorescence intensity; with CPSF6, 23 ± 8.56 fluorescence intensity; with hnRNP-CL1, 31.8 ± 10.7 fluorescence intensity. The figures for the binding signal with EIF4B, with NSAP1 and in the assay with DAZ2/3 were 883 ± 50 fluorescence intensity, 755 ± 86.6 fluorescence intensity and 37.8 ± 6.41 fluorescence intensity, respectively.

For the sequence AGAGGUAGUAGGUUGCAUAGUU, the binding signal is 68.4 ± 19.5 fluorescence intensity in the assay with hnRNP-M(3); 26.1 ± 4.07 fluorescence intensity in the assay with NONO; 1430 ± 30.2 fluorescence intensity in the assay with ELAVL3; 3250 ± 198 fluorescence intensity with EIF4B; 78 ± 2.68 fluorescence intensity in the assay with HTF9C; 1900 ± 59.9 fluorescence intensity with NSAP1. The binding signal with DAZ2/3 was found to be 260 ± 18.7 fluorescence intensity.
